Screening data from PubChem BioAssay.
Mcl1-Bid inh: disrupts binding of human Mcl-1 to Bid peptide; Q07820; inhibition, % at 21.7 µM; 0.97% of 220,000 active; AID 1021; TR-FRET Mcl-1/Bid-Dy647 peptide binding, 1536-well;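 active = compounds that cut the binding signal by more than half at the single screening dose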;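 note: His-tagged Mcl-1 with europium anti-His antibody binding Bid BH3 peptide; 0% = Mcl-1 plus peptide wells and 100% = peptide-only wells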
14-3-3 Bad inh: disrupts binding of bovine 14-3-3 zeta to phospho-Bad peptide | 0.71% of 220,000 active | inhibition, % at 21.7 µM | TR-FRET 14-3-3zeta/Dy647-pBad peptide displacement, 1 h;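 active = inhibition above about 70%, limit read from the data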;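 note: 0% = full 14-3-3 plus peptide FRET controls and 100% = background without 14-3-3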
Mcl1 Noxa PPI: disrupts binding of human Mcl-1 to Noxa peptide. TR-FRET Mcl-1/Noxa peptide binding, 2 h. 1.5% of 220,000 active. Q07820. AID 1022. inhibition, % at 21.7 µM;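 active = compounds that cut the protein-peptide binding signal by more than 50% relative to plate controls in a single-dose test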;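 note: His-tagged Mcl-1 with rhodamine Noxa BH3 peptide and terbium anti-His antibody; 0% = Mcl-1 plus Noxa peptide wells and 100% = peptide-only wells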
eIF4E-4G inh: inhibitors of eIF4E and eIF4G interaction in translation initiation. inhibition, % at 21.7 µM. TR-FRET eIF4E-eIF4GI(517-606) binding, 2 h. 0.37% of 220,000 active. AID 782. P63073+Q04637;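 active = inhibition above about 30%, limit read from the data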;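 note: 0% = full FRET control wells and 100% = background wells lacking eIF4GI fragment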
Bim-Mcl-1: inhibitors of Bim-Mcl-1 interaction, human | Q07820 | Bead-based flow cytometry, Bim peptide-Mcl-1 binding | inhibition, % at 10 µM | 0.1% of 190,000 active | AID 1009; in the data active = inhibition above about 40%;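 note: 0% = no compound tracer wells and 100% = peptide blocker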
MCL1 BIM primary: disrupts human MCL1 binding to BIM-BH3 peptide | GST-MCL1 / FITC-Bim-BH3 fluorescence polarization | 0.68% of 320,000 active | AID 2057 | inhibition, % at 10.9 µM;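 active = inhibition above the mean inhibition of all tested compounds plus 3 SD, set per campaign, cut at about 40% in these data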;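 note: 0% = DMSO wells and 100% = unlabeled Bim-BH3 peptide control; higher means more loss of mP so more displacement of Bim peptide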
Bcl-xL conf: counter-screen for MCL1 inhibitors: confirmation of human Bcl-xL inhibitors | 54% of 1,700 active | GST-Bcl-xL / FITC-Bim BH3 peptide FP binding | inhibition, % at 10.9 µM | shares compounds with MCL1 BIM primary;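 active = inhibition above a cutoff equal to the mean inhibition of all tested compounds plus 3 SD, cut at about 30% in these data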;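 note: 0% = DMSO wells and 100% = unlabeled Bim BH3 control peptide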
Target sequence (Q07817 whole entry, looked up): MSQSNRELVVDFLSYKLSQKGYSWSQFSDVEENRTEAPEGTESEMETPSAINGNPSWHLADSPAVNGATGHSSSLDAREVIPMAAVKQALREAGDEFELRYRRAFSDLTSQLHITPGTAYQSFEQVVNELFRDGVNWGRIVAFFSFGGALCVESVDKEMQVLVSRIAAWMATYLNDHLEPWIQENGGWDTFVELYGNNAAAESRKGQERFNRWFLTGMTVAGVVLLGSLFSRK
MCL1 BIM confirm: MCL1-BIM-BH3 interaction inhibition, confirmation. shares compounds with MCL1 BIM primary. GST-MCL1 / FITC-Bim-BH3 fluorescence polarization. inhibition, % at 10.9 µM. 61% of 1,700 active;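 active = inhibition above the average of all tested compounds plus 3 SD, cut at about 40% in these data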;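 note: 0% = DMSO wells and 100% = unlabeled Bim-BH3 control peptide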
An asterisk follows results filed as active; x = no result shown. Most compounds without a hit are left out; they make up all but 2.6% or so of the library.

SMILES	Mcl1-Bid inh	14-3-3 Bad inh	Mcl1 Noxa PPI	eIF4E-4G inh	Bim-Mcl-1	MCL1 BIM primary	Bcl-xL conf	MCL1 BIM confirm
Cn1c(SCC(=O)Nc2ccc(F)cc2)nnc1C1CC1	x	x	x	x	x	176*	-20	-36
CN(C)c1ccc(/C=N/NC(=O)COc2ccccc2)cc1	-38	-8	34	3	-2	8	x	x
Cn1c(N)c(C(=O)CSc2nc(C3CC3)n(-c3ccccc3)n2)c(=O)n(C)c1=O	x	x	x	x	x	-5	x	x
COC(=O)COc1ccc(C2Nc3c(Cl)ccc(C(=O)O)c3C3C=CCC32)cc1 (configuration not stated)	-4	10	18	2	-6	53*	34*	32
Cc1cc2oc(C(=O)Nc3ccc(S(=O)(=O)N4CCCC(C)C4)cc3)cc(=O)c2cc1Cl (configuration not stated)	-13	-25	-9	-4	-2	7	x	x
CS(=O)(=O)c1cnc(-c2ccccc2)nc1-c1ccccc1Cl	-11	-6	2	0	0	7	x	x
COc1ccc(NS(=O)(=O)c2ccc(F)c(Cl)c2)cn1	x	x	x	x	x	124*	49*	57*
NNc1nc(-c2ccccc2)nc(-c2ccccc2)c1Br	x	x	x	x	x	-4	x	x
O=C(c1cc(C2CC2)nn1-c1ccccc1)N1CCN(S(=O)(=O)c2c(F)cccc2F)CC1	x	x	x	x	x	-1	x	x
CCCCn1c(SCC(=O)NCc2ccco2)nc2cc(S(N)(=O)=O)ccc21	-28	3	-8	-1	2	41*	4	12
CC(=O)Nc1ccc(C(=S)NCCCO)cc1	-20	0	4	-1	-2	6	x	x
Cc1ccc(-c2nc(N/N=C/c3cccnc3)c3ccccc3n2)cc1	1	-1	24	-4	-1	1	x	x
Cc1nnc(NC(=O)c2cc(-c3ccco3)nc3ccccc23)s1	x	x	x	x	x	66*	7	33
Cc1csc(NC(=O)c2cc(-c3ccco3)nc3ccccc23)n1	12	11	99*	6	-2	40*	21	60*
Cc1cc(=O)[nH]c(-n2[nH]c3c(c2=O)CCCC3)n1	-61	13	-23	-7	-2	71*	32*	40*
CN1C(=O)c2ccc(N3CCCC3)cc2C1=O	-6	0	-7	0	1	63*	47*	55*
CCN=c1scc(C)n1/N=C/c1ccc(O)c(O)c1O	-28	-1	60*	7	7	52*	33*	57*
COc1cc(NC(=S)NN2CCN(C)CC2)cc(OC)c1	-18	7	-8	2	-4	5	x	x
CCOC(=O)c1nc2c(ccc3ccccc32)cc1C	-19	-3	2	-6	x	0	x	x
CC1CCN(S(=O)(=O)c2ccc3c(c2)NC(=O)CS3)CC1	x	x	x	x	x	3	x	x
Cc1nc(CN2CCCCC2)cc(=O)[nH]1	7	6	24	4	-1	0	x	x
CN(C)c1ccc(/C=C/c2nc3ccccc3c(=O)[nH]2)cc1	x	x	x	x	x	-7	x	x
COc1cccc(-n2c(C)c3c(OC)cccc(=O)c3c2C)c1	-68	-12	33	-2	0	41*	17	15
c1coc(-c2nc(-c3ccco3)c(-c3ccco3)nc2-c2ccco2)c1	97*	55	109*	1	0	106*	18	57*
CCC(=O)Nc1cc2c3c(c1)CCC(=O)N3CCC2	x	x	x	x	x	8	x	x
O=C(NC(=S)Nc1cccc(S(=O)(=O)NC2=NCCC2)c1)c1cc(-c2ccco2)nc2ccccc12	-47	-3	65*	2	x	54*	39*	42*
CCC(=O)Nc1nc2n(n1)C(c1ccc(OC)cc1)C=C(c1ccccc1)N2 (configuration not stated)	-31	-19	16	-25	-3	60*	75*	92*
